One sequence from paper PMC7862700, “An all-to-all approach to the identification of sequence-specific readers for epigenetic DNA modifications on cytosine” can be followed below.

Holding throughout (assay): DAPPL (digital affinity profiling via proximity ligation, sequencing); 10 mM Tris-HCl pH 7.5, 50 mM NaCl, 1 mM DTT, 4% glycerol, room temperature, 30 min; GST-TFs on glutathione beads, 16-mer random dsDNA library, 0.1% formaldehyde crosslink after washing; high values mean tight binding
For one test, the target named is T1, FEV (Homo sapiens, UniProt Q99581 1-238).
T1 sequence: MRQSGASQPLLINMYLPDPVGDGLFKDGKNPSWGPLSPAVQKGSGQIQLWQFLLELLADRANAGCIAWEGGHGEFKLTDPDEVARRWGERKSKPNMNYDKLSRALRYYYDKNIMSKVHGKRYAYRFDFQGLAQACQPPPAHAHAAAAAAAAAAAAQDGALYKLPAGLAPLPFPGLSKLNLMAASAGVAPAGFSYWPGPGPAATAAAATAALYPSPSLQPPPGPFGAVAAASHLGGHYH
The settings on record: protein: recombinant; tags: N-terminal GST; dsDNA, one strand shown. The gist of the method: (§1)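 Human transcription factors were made in yeast as GST fusions, captured on glutathione beads and barcoded with DNA. With a tag-only sample included, the pool was incubated with 200 nmole of a random double-stranded 16-mer DNA library in Tris/NaCl/DTT/glycerol buffer at room temperature for 30 min, then crosslinked with 0.1% formaldehyde after washing, ligated by proximity, amplified and sequenced. For binding signal, each hexamer's read frequency for a factor is divided by its frequency for the tag-only sample.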

Another test has as its target ETV5 (Homo sapiens, UniProt P41161 1-510). To be noted: protein: recombinant; tags: N-terminal GST; dsDNA, one strand shown. In short, it runs like this: as §1
The next test deals with HSF1 (Homo sapiens, UniProt Q00613 1-529). To be noted: protein: recombinant; tags: N-terminal GST; chain copies: 3; dsDNA, one strand shown. The gist of the method:
as §1

In another test the target is T2, SPIC (Homo sapiens, UniProt Q8N5J4 1-248).
T2 sequence: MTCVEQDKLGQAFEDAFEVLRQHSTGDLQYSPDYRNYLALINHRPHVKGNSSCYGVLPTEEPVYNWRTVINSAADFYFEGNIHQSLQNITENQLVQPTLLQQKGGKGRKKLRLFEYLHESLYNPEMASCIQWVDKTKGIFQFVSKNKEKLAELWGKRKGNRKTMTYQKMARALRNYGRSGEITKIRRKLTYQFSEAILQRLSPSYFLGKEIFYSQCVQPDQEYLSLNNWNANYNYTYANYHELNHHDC
The settings on record: protein: recombinant; tags: N-terminal GST; dsDNA, one strand shown. The gist of the method: as §1

Another test addresses ELF4 (Homo sapiens, UniProt Q99607 1-663). The settings on record: protein: recombinant; tags: N-terminal GST; dsDNA, one strand shown. In short, it runs like this: as §1
In the next test the target is T3, ELK4 (Homo sapiens, UniProt P28324-2 1-405).
T3 sequence: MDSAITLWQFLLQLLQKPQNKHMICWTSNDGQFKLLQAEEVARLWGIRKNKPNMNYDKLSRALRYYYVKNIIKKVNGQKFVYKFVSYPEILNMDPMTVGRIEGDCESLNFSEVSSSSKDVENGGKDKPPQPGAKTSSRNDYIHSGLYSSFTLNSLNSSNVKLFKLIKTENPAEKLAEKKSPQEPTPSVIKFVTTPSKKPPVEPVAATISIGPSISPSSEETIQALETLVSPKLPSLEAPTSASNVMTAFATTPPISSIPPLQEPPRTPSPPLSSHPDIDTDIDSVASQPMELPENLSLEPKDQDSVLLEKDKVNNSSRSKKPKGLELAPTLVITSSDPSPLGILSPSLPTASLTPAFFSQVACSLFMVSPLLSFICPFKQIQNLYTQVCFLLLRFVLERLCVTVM
The settings on record: protein: recombinant; tags: N-terminal GST; dsDNA, one strand shown. The gist of the method: as §1

A further test deals with T4, ETV2 (Homo sapiens, UniProt O00321 1-342).
T4 sequence: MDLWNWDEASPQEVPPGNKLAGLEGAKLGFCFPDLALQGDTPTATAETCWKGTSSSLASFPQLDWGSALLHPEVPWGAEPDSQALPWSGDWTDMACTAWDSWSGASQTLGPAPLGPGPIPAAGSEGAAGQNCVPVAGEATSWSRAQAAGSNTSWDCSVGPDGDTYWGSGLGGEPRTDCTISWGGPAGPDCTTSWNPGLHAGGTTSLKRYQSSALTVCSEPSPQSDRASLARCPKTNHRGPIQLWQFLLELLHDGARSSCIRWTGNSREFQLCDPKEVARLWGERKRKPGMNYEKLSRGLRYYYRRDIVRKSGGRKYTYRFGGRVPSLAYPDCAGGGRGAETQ
To be noted: protein: recombinant; tags: N-terminal GST; dsDNA, one strand shown. In short, it runs like this: as §1

In the next test the target is T5, ELF3 (Homo sapiens, UniProt P78545 1-371).
T5 sequence: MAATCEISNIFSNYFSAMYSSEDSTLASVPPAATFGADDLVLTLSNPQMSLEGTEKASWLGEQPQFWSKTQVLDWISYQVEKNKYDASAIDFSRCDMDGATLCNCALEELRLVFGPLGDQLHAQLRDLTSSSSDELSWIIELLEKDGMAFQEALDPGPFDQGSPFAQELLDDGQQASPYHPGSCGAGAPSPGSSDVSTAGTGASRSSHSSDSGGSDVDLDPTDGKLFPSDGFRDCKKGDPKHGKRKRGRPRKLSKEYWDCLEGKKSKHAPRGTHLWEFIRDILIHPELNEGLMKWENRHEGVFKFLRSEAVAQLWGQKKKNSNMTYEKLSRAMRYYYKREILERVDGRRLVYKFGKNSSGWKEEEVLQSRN
To be noted: protein: recombinant; tags: N-terminal GST; dsDNA, one strand shown. In short, it runs like this: as §1

Another test has as its target CRX (Homo sapiens, UniProt O43186 1-299). To be noted: protein: recombinant; tags: N-terminal GST; dsDNA, one strand shown. The gist of the method:
as §1

The target of the next test is ETV1 (Homo sapiens, UniProt P50549 1-477). To be noted: protein: recombinant; tags: N-terminal GST; dsDNA, one strand shown. The gist of the method:
as §1

The next test addresses T6, ERF (Homo sapiens, UniProt P50548 1-548).
T6 sequence: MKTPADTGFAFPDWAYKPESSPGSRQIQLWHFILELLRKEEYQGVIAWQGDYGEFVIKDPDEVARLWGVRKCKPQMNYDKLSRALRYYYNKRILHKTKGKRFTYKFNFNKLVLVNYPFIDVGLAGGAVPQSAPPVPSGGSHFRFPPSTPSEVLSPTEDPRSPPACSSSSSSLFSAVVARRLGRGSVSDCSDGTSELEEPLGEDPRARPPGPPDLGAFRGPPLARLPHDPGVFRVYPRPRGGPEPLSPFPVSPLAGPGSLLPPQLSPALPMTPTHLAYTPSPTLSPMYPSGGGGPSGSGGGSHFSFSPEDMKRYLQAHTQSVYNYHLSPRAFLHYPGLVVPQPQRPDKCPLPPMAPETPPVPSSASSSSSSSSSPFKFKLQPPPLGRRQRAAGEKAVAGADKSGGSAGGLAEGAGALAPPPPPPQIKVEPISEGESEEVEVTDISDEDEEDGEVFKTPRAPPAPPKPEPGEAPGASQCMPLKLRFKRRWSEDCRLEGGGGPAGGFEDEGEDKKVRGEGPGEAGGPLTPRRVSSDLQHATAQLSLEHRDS
The settings on record: protein: recombinant; tags: N-terminal GST; dsDNA, one strand shown. The gist of the method: as §1

In another test the target is T7, ETV3L (Homo sapiens, UniProt Q6ZN32 1-361).
T7 sequence: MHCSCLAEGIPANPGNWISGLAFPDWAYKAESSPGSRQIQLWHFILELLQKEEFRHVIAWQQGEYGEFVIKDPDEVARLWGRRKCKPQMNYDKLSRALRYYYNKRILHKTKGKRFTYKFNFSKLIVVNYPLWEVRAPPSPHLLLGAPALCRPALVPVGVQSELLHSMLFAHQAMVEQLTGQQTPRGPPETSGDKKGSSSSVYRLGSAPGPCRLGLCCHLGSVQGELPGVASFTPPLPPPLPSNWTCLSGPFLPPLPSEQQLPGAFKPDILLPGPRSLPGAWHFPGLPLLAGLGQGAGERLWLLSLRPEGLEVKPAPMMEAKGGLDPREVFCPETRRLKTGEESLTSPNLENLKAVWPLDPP
To be noted: protein: recombinant; tags: N-terminal GST; dsDNA, one strand shown. The gist of the method:
as §1

In the next test the target is T8, ETS2 (Homo sapiens, UniProt P15036 1-469).
T8 sequence: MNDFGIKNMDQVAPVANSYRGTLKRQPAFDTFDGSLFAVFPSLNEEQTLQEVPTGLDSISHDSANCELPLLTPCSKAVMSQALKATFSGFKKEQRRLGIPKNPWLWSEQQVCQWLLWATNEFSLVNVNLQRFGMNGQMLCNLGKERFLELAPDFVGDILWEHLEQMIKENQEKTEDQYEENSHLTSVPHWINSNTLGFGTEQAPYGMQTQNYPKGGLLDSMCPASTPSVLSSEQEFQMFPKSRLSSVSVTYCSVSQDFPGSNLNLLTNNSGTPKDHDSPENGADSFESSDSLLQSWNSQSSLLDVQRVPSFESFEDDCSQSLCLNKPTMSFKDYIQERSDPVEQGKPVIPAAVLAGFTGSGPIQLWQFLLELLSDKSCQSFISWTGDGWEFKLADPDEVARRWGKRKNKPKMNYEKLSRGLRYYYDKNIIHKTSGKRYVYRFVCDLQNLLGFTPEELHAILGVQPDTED
To be noted: protein: recombinant; tags: N-terminal GST; dsDNA, one strand shown. The gist of the method:
as §1

A further test has as its target T9, SPDEF (Homo sapiens, UniProt O95238 1-335).
T9 sequence: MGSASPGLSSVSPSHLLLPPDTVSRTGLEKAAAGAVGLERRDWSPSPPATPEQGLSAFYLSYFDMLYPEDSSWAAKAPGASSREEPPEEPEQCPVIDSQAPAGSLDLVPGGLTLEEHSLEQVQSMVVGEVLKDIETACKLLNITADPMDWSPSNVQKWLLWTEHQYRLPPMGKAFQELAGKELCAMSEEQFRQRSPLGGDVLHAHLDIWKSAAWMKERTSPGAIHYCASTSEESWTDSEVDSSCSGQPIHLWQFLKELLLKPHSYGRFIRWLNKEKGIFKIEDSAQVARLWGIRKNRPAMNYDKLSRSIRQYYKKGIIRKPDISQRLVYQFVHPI
The settings on record: protein: recombinant; tags: N-terminal GST; dsDNA, one strand shown. In short, it runs like this:
as §1

For the next test, the target named is T10, ETV7 (Homo sapiens, UniProt Q9Y603 1-341).
T10 sequence: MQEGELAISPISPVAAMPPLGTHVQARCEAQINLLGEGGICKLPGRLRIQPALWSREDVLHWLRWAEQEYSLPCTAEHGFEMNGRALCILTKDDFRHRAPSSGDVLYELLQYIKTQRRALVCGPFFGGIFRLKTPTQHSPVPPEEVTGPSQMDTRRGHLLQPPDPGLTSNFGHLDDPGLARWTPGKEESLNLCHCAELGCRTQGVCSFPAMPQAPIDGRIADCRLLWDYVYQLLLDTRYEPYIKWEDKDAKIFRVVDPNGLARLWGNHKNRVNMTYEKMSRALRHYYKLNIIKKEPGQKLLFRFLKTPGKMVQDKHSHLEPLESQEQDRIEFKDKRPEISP
The settings on record: protein: recombinant; tags: N-terminal GST; dsDNA, one strand shown. In short, it runs like this:
as §1

A further test concerns the target T11, ELF5 (Homo sapiens, UniProt Q9UKW6-2 1-255).
T11 sequence: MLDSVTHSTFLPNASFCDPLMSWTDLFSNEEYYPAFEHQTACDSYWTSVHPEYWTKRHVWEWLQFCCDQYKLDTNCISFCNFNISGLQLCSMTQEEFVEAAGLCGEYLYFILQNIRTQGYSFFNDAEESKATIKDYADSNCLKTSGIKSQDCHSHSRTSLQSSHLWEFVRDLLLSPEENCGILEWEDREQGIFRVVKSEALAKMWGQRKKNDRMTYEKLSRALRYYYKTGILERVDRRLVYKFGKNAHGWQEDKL
To be noted: protein: recombinant; tags: N-terminal GST; dsDNA, one strand shown. In short, it runs like this: as §1

The next test has as its target T12, ETV3 (Homo sapiens, UniProt P41162-2 1-143).
T12 sequence: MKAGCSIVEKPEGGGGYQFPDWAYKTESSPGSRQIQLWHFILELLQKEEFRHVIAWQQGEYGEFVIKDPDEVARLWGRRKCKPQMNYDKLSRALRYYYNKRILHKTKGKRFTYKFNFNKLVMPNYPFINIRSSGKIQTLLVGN
The settings on record: protein: recombinant; tags: N-terminal GST; dsDNA, one strand shown. In short, it runs like this:
as §1

The target in another test is ETV6 (Homo sapiens, UniProt P41212 1-452). The settings on record: protein: recombinant; tags: N-terminal GST; dsDNA, one strand shown. In short, it runs like this: as §1
ETV6, sequence (P41212 whole entry): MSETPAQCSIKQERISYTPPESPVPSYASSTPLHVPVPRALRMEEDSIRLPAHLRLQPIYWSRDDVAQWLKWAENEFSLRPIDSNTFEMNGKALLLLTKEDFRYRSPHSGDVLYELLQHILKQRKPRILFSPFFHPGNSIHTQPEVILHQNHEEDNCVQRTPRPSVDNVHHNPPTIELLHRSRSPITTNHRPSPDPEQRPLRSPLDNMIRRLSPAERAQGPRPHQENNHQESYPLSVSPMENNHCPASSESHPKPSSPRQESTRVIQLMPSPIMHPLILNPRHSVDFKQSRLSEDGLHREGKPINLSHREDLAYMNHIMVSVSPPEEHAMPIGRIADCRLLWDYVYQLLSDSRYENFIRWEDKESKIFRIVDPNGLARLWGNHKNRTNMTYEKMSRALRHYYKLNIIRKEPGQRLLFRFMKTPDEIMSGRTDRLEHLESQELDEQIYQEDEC

CRX, sequence (O43186 whole entry): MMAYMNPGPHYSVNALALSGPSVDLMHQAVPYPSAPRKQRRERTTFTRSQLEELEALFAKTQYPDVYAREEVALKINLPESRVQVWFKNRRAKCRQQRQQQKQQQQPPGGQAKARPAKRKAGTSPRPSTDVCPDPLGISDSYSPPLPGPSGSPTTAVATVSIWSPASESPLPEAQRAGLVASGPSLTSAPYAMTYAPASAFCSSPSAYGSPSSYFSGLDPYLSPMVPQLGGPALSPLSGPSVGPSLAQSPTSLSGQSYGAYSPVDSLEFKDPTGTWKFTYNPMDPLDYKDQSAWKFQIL
HSF1, sequence (Q00613 whole entry): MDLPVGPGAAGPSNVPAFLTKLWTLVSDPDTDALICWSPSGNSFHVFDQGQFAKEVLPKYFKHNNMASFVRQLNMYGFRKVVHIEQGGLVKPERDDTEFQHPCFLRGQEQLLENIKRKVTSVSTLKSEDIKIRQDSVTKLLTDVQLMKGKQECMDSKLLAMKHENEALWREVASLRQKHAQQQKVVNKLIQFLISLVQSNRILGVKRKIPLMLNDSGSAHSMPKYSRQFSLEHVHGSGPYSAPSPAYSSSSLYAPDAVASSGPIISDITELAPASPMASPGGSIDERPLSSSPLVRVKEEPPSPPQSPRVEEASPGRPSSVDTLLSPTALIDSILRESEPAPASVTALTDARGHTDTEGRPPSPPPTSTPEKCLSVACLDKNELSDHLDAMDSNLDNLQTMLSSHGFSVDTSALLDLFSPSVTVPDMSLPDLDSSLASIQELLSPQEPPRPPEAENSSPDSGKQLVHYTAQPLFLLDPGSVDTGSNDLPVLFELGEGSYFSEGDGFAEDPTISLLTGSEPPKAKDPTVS
ETV5, sequence (P41161 whole entry): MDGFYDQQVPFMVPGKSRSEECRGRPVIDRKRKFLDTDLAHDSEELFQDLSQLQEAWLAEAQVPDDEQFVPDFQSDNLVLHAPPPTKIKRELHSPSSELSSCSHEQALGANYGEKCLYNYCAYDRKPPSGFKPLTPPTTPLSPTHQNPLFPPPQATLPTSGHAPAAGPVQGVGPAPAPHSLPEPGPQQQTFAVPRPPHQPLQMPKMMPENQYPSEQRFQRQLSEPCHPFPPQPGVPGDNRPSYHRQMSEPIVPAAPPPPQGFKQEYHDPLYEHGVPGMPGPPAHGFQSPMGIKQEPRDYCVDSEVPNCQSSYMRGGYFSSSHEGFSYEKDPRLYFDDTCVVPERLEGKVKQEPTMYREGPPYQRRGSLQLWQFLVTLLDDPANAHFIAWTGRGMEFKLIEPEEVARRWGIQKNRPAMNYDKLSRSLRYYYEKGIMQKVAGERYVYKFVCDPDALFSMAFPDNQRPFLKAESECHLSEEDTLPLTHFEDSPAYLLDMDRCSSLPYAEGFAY
ETV1, sequence (P50549 whole entry): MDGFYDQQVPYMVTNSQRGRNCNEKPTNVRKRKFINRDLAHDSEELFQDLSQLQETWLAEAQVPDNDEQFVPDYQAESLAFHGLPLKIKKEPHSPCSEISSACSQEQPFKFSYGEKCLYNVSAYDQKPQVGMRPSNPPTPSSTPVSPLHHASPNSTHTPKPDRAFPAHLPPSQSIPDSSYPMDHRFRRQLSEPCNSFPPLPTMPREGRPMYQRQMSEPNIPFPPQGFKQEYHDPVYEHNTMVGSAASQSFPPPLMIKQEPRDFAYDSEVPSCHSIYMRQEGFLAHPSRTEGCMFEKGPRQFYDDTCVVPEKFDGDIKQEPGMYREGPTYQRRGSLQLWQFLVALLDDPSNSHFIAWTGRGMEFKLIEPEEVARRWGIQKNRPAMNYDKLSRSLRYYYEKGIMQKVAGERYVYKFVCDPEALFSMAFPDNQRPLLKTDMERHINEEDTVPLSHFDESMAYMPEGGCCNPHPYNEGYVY
ELF4, sequence (Q99607 whole entry): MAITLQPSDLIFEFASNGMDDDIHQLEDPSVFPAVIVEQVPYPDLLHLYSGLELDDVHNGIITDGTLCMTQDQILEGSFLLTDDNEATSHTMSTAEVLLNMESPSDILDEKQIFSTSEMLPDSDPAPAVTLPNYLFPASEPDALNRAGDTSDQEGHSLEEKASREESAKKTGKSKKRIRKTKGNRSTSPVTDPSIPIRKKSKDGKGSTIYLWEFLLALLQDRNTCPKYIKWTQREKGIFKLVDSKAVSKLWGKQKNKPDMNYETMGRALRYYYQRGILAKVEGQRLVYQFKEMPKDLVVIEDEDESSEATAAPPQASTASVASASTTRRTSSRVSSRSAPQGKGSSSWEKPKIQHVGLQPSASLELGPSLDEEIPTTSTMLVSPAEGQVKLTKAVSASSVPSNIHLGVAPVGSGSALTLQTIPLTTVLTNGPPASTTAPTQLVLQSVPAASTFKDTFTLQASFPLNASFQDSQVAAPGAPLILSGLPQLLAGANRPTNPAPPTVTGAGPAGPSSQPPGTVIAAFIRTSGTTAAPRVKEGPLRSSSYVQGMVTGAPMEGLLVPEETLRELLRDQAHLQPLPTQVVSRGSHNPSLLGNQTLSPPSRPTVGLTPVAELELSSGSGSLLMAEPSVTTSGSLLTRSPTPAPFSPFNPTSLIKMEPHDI

Regarding AAGGAT, the binding signal with FEV was 1.1 fold enrichment (6-mer frequency, TF over GST control); with ETV5, 1.17 fold enrichment (6-mer frequency, TF over GST control); with HSF1, 1.5 fold enrichment (6-mer frequency, TF over GST control); with SPIC, 1.09 fold enrichment (6-mer frequency, TF over GST control); in the test with ELF4, 1.13 fold enrichment (6-mer frequency, TF over GST control); with ELK4, 1.08 fold enrichment (6-mer frequency, TF over GST control). Further, the binding signal with ETV2 was 1.24 fold enrichment (6-mer frequency, TF over GST control); with ELF3, 1.13 fold enrichment (6-mer frequency, TF over GST control); with CRX it was 1.97 fold enrichment (6-mer frequency, TF over GST control); with ETV1, 1.12 fold enrichment (6-mer frequency, TF over GST control); with ERF it was 1.12 fold enrichment (6-mer frequency, TF over GST control); with ETV3L, 1.21 fold enrichment (6-mer frequency, TF over GST control). Besides, the binding signal was 1.14 fold enrichment (6-mer frequency, TF over GST control) in the test with ETS2; 1.37 fold enrichment (6-mer frequency, TF over GST control) with SPDEF; 1.05 fold enrichment (6-mer frequency, TF over GST control) with ETV7; 1.43 fold enrichment (6-mer frequency, TF over GST control) with ELF5; 1.24 fold enrichment (6-mer frequency, TF over GST control) with ETV3; 1.21 fold enrichment (6-mer frequency, TF over GST control) with ETV6.
